Sampled rows, rich in hits. Any-hit rate of the full collection: about 10%.
ALDH1A1 block: inhibitors of human aldehyde dehydrogenase 1A1; actives 7.3% (n = 220,000); AID 1030; Potency, µM (series often up to 75.3 µM), for the others: at the top dose activity, negative = inhibition, most hits filed as inhibitors; Purified ALDH1A1, NADH fluorescence, propionaldehyde substrate;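 further: potency means the concentration at half of the fitted maximal effect; plate controls were no enzyme wells and a reference inhibitor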
Target sequence (P00352 whole entry, looked up): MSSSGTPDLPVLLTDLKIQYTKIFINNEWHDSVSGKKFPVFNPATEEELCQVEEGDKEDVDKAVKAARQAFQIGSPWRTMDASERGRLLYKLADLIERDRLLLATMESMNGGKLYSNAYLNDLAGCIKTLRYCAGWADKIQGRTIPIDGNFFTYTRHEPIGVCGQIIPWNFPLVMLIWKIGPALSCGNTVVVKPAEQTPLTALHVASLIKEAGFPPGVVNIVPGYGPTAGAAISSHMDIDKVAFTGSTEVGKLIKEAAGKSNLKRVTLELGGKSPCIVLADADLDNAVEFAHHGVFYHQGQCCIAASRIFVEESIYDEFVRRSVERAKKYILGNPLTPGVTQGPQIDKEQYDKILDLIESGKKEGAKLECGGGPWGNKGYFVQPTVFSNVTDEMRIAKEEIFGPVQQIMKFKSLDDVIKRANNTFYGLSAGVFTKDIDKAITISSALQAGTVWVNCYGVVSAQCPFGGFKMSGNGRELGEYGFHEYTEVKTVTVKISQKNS
LMNA splice mod: changes lamin A minigene splicing in HeLa cells; HeLa LMNA splicing GFP/RFP minigene ratio, 48 h; actives 0.01% (n = 200,000); Potency, µM (titrated, usually from 46.1 µM), without a hit: at the highest dose ratio change, negative = inhibition, hits mostly inhibitors; active means well fitted inhibition curve with a large enough effect in the signal ratio, with a control signal flat, not every such curve was filed as active; inconclusive means small, poorly fitted or top-dose-only effect, or effect the other way, or a change in a side signal; the % refers to the signal ratio; further: potency means the concentration at half of the fitted maximal effect
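Read-out is the ratio of GFP to DsRed2 object intensity, acquired by 488 nm laser-scanning cytometry on HeLa lamin A-EGFP minigene reporter cells. Compound incubation 48 hrs at 37 °C in Opti-MEM with 2% FBS; DMSO 0.5% final.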
KinaseGlo FLuc: blocks Kinase-Glo luciferase, a counter-screen artifact; Kinase-Glo luciferase, ATP luminescence, 8 min; actives 0.28% (n = 200,000); AID 1379; Q27757; Potency, µM (top dose mostly 38.3 µM), for the others: at the highest dose activity change, negative = inhibition, most hits filed as inhibitors; active means well fitted inhibition curve with a large enough effect; inconclusive means small, poorly fitted or top-dose-only effect; further: potency means the concentration at half of the fitted maximal effect; nearly all actives have a fitted effect of over 60% in size
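Compounds were added to a substrate mix at pH 7.2 (50 mM imidazole, 10 uM ATP, within the enzyme's linear range), followed by Kinase-Glo detection reagent; luminescence was measured after 8 minutes at ambient temperature.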
PNC assembly inh: inhibitors of perinucleolar compartment assembly; PC3M PTB-GFP, PNC prevalence imaging, 16 h; active compounds read low; activity change (PNC), negative = inhibition, % at 10 µM; actives 3.1% (n = 140,000); AID 2417;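 active means readout at or below -70, meaning at least 70% loss of cells showing the perinucleolar compartment, a nuclear body marking cancer cells; inconclusive means readout between -30 and a set limit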;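 further: plate controls were DMSO wells for no effect and camptothecin positive control wells for full effect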
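PC3M cells stably expressing PTB-GFP, 750–1000 cells/well, treated 16 h at 37 °C with compound (23 nl of library stock), in duplicate. After paraformaldehyde fixation and Hoechst stain, imaged at 20x; PNC prevalence scored by image analysis.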
HPGD inh: blocks human HPGD enzyme activity; P15428; actives 4.3% (n = 150,000); purified HPGD, NADH fluorescence kinetic, PGE2 substrate; Potency, µM, inactives show at the top dose activity change, negative = inhibition, actives largely listed as inhibitors; further: potency means the concentration at half of the fitted maximal effect
Target sequence (P15428 whole entry, looked up): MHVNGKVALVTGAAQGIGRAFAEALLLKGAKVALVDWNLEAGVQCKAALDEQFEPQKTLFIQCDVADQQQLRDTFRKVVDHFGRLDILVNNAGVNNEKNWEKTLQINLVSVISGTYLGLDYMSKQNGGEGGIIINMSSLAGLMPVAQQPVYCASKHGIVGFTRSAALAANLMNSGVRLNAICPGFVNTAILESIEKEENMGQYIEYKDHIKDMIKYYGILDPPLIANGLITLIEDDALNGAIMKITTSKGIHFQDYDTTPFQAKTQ
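20 nM HPGD preincubated 15 min at room temperature with compound in 50 mM Tris-HCl pH 8, 0.01% Tween 20. Started with 1 mM NAD+ and 30 uM prostaglandin E2; NADH fluorescence (360/450 nm) read 5 times over 30-s intervals, last minus first.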
Numbers without * were called inactive; [ ] = remark or other dose. Unless noted, the call rests on the fitted dose curve; in most records, active means well fitted inhibition curve with a large enough effect (not every such curve was filed as active); inconclusive means small, poorly fitted or top-dose-only effect, or another doubt; inactive means no such curve, though single readings can be large or run the other way. Unless noted, on the % scale 0 is the no-effect control and ±100 the full control effect.

Results for Cc1cc(/C=N\NC(=O)COc2cccc3cccnc23)c(C)n1-c1ccc(Br)cc1 ?
ALDH1A1 block: inconclusive; LMNA splice mod: inconclusive; KinaseGlo FLuc: 1%; PNC assembly inh: -7; HPGD inh: -3%

How did O=C(/C=C/c1ccco1)c1ccc(O)cc1 do in these assays?
ALDH1A1 block: 15µM*; KinaseGlo FLuc: -10%

Results for O=C(/C=C/c1ccc(OCc2ccccc2)c(OCc2ccccc2)c1)c1cccnc1 ?
ALDH1A1 block: 7.1µM*; LMNA splice mod: inconclusive; KinaseGlo FLuc: -2%; PNC assembly inh: -16; HPGD inh: -25%

How did Cc1c(Cl)cccc1NC(=O)N1CCC(CN2CCCC2)CC1 do in these assays?
LMNA splice mod: 7%[46 µM]

What do the screens show for `CC1CCN(C(=O)c2cc(F)c(F)cc2Cl)CC1`?
ALDH1A1 block: 3%; LMNA splice mod: -9%; KinaseGlo FLuc: 2%; PNC assembly inh: -100*; HPGD inh: 13µM*

What do the screens show for `Cc1cc2oc(=O)cc(CN3CCC(C)CC3)c2cc1Cl`?
ALDH1A1 block: 20µM*; LMNA splice mod: -3%; KinaseGlo FLuc: 0%; PNC assembly inh: -7; HPGD inh: -23%

How did CN(C)c1nc(N2CCN(c3ccccc3)CC2)c(C#N)c(=O)o1 do in these assays?
ALDH1A1 block: inconclusive; LMNA splice mod: -11%; KinaseGlo FLuc: 12%; PNC assembly inh: -22; HPGD inh: 16µM*

Results for CCOc1ccc2nc(NC(=O)CSC3=NCCS3)sc2c1 ?
ALDH1A1 block: 25µM*; LMNA splice mod: inconclusive; KinaseGlo FLuc: 13%; PNC assembly inh: inconclusive; HPGD inh: -21%

What do the screens show for `COc1cc(N=C2C(=O)N3CCCc4cccc2c43)cc(OC)c1`?
ALDH1A1 block: 0.63µM*; LMNA splice mod: 0%; KinaseGlo FLuc: -3%; PNC assembly inh: -104*; HPGD inh: -9%

What do the screens show for `CCCn1c(C)nc2c(NCCCCN3CCCC3)nc(C)nc21`?
ALDH1A1 block: -8%; KinaseGlo FLuc: -3%; HPGD inh: -15%

How did COc1ccc(NC(=O)c2cnc(SCC(=O)Nc3nc4ccc(C)cc4s3)n(C)c2=O)cc1 do in these assays?
LMNA splice mod: 12%[46 µM]

How did COc1ccc(C(=O)N2CCCC(c3ccccc3)=N2)cc1 do in these assays?
ALDH1A1 block: inconclusive; LMNA splice mod: 0%[46 µM]; KinaseGlo FLuc: -3%

What do the screens show for `Nc1nc(Sc2ccc([N+](=O)[O-])c3nonc23)c2[nH]cnc2n1`?
ALDH1A1 block: 2µM*; KinaseGlo FLuc: -15%[7.66 µM]; HPGD inh: 1.3µM*

What do the screens show for `CC(C)CC(=O)Nc1ccc2nc(SCC(=O)N3CCCC3)sc2c1`?
LMNA splice mod: 9%[46 µM]

How did Cn1c(N2CCOCC2)nc2c1c(=O)n(Cc1ccc(Cl)c(Cl)c1)c(=O)n2C do in these assays?
ALDH1A1 block: -7%; LMNA splice mod: inconclusive; KinaseGlo FLuc: -1%; PNC assembly inh: inconclusive; HPGD inh: -25%

How did N#Cc1cccc(-c2nc3cnc(N4CCOCC4)nc3n(C3CC3)c2=O)c1 do in these assays?
ALDH1A1 block: inconclusive; LMNA splice mod: 2%

How did COc1ccc(-c2nc(SCC(=O)Nc3c(C)cc(C)cc3C)n[nH]2)cc1 do in these assays?
LMNA splice mod: 17%[46 µM]

Results for CN1/C(=C/C(=O)C2CC2)C(C)(C)c2ccccc21 ?
ALDH1A1 block: -6%; KinaseGlo FLuc: -1%

How did CC(C)CC(=O)Nc1nc(=S)ss1 do in these assays?
ALDH1A1 block: 3.5µM*; LMNA splice mod: -6%; KinaseGlo FLuc: -1%; PNC assembly inh: -8; HPGD inh: 14µM*

Results for CCN(CC)CCCNc1nc(-c2ccccc2)nc2ccccc12 ?
ALDH1A1 block: -3%; LMNA splice mod: -16%; KinaseGlo FLuc: 0%; PNC assembly inh: -100*; HPGD inh: -13%

How did OB(O)c1ccc(Cl)s1 do in these assays?
ALDH1A1 block: -5%; KinaseGlo FLuc: -2%; HPGD inh: -2%

Results for Cc1ccc(S(=O)(=O)NCCN=C(CN2CCCC2)NS(=O)(=O)c2ccc(C)cc2)cc1 ?
ALDH1A1 block: 4.5µM*; LMNA splice mod: 4%; KinaseGlo FLuc: -2%; PNC assembly inh: inconclusive; HPGD inh: 1%

What do the screens show for `CCOC(=O)C(NC(=O)c1cccnc1)(Nc1cccc(C)n1)C(F)(F)F` (centres undefined)?
ALDH1A1 block: 2%; LMNA splice mod: 6%; KinaseGlo FLuc: -5%; PNC assembly inh: 24; HPGD inh: 1%

Results for O=C(CSC(=S)N1CCCCC1)Nc1ncc2c(n1)CC(c1ccco1)CC2=O (centres undefined) ?
ALDH1A1 block: 4µM*

What do the screens show for `Cc1ccc(Cl)cc1NC(=O)c1cc(-c2ccc3c(c2)OCCO3)on1`?
LMNA splice mod: 30%[46 µM]

Results for CC(NC(=O)Nc1ccccc1)C(c1cccs1)N1CCOCC1 (centres undefined) ?
ALDH1A1 block: 5%; LMNA splice mod: -9%; KinaseGlo FLuc: 5%; PNC assembly inh: -122*; HPGD inh: -2%

Results for CCOc1cc(CNc2ccc3c(c2)CCC3)ccc1OC ?
ALDH1A1 block: 20µM*; LMNA splice mod: 5%; KinaseGlo FLuc: 3%; PNC assembly inh: 14; HPGD inh: -14%

What do the screens show for `C[C@H](NC(=O)c1nc[nH]c1C(=O)N[C@H](C)c1ccccc1)C(=O)OC(C)(C)C`?
ALDH1A1 block: 6%

How did O=C(Nc1ccncc1)c1ccc2c(c1)C(=O)N(C1CCCCC1)C2=O do in these assays?
ALDH1A1 block: 7.1µM*; LMNA splice mod: inconclusive; KinaseGlo FLuc: -1%; PNC assembly inh: 23; HPGD inh: -11%

What do the screens show for `COc1ccc(Br)cc1CNC(=O)c1cnc2sc(N3CCCC3)nn2c1=O`?
LMNA splice mod: -5%[46 µM]

Results for O=C(CSc1nc(-c2ccco2)cc(C(F)(F)F)n1)Nc1ccc(C(=O)N2CCOCC2)cc1 ?
ALDH1A1 block: -4%; LMNA splice mod: 7%; KinaseGlo FLuc: -3%; PNC assembly inh: -100*; HPGD inh: 22µM*

How did CC(CCCCC(=O)Nc1ccc(C(F)(F)F)cc1)NCCc1cnc[nH]1 (centres undefined) do in these assays?
ALDH1A1 block: -9%

Assay outcomes: PubChem BioAssay, National Center for Advancing Translational Sciences (NCATS)
